Screening data from PubChem BioAssay.
The list is not random: actives were taken first. Their share in the collection is about 7.1%.
ELG1 genotoxic: genotoxicity induction in ELG1-luciferase HEK293T cells; AID 504466; HEK293T ELG1-luciferase reporter, luminescence, 16 h; 330,000 compounds, 1.3% hits; Potency, µM (titrated, usually from 46 µM), for inactives: at the top dose activity change, positive = activation, usual class: activators; further: % of control where 0% means no effect; nearly all actives have a fitted effect of over 60% in size
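16 hr compound incubation (37 °C, 5% CO2) of HEK293T cells carrying luciferase-tagged ELG1; luciferase then measured by ONE-Glo luminescence after 30 min at RT.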
p53 reactivation: re-activators of mutant p53; Potency, µM (doses to about 92.2 µM), for the others: at the top dose activity change, positive = activation, most hits filed as activators; AID 504706; H1299 p53-A138V BP100-luciferase reporter, luminescence, 24 h; 320,000 compounds, 0.063% hits; further: % of control where 0% means no effect; nearly all actives have a fitted effect of over 45% in size
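H1299 (p53-null), stable ts p53-A138V + BP100-Luc; 1000 cells/well, Opti-MEM/10% FBS; cpd 4 pt, 1:5; 24 h, 37 deg C, 5% CO2; detection reagent 10 min RT; luminescence.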
A-T KAP1 phos: potential ataxia-telangiectasia treatments restoring KAP-1 phosphorylation; F2112 A-T fibroblasts, KAP-1 phosphorylation AlphaLISA; neocarzinostatin DNA damage 30 min before lysis; Potency, µM (top dose mostly 57.5 µM), inactives show at the highest dose activation, usual class: activators; 320,000 compounds, 0.19% hits; further: % of control where 0% means no effect; nearly all actives have a fitted effect of over 45% in size
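hTERT-immortalized A-T patient fibroblasts (F2112), 500 cells/well in OPTI-MEM, 1% FBS, got compounds for 60 min, then NCS for 30 min at 37C. Lysates were then assayed for phospho-KAP-1 by AlphaLISA (anti-pKAP1 donor, anti-KAP1 acceptor beads), 6 hr at 25C.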
MCF10A rereplic: DNA re-replication induction in MCF 10a cells; MCF 10A DNA re-replication, Hoechst nuclear intensity, 48 h; Potency, µM (titrated, usually from 46.1 µM), for the others: at the highest dose activity, positive = re-replication, most hits filed as activators; 350,000 compounds, 2.9% hits; AID 624296; further: % of control where 0% means no effect; nearly all actives have a fitted effect of over 50% in size
SW480 rereplic: inducers of DNA re-replication in SW480 colon cancer cells | SW480 DNA re-replication, Hoechst DNA content imaging, 48 h | Potency, µM (top dose mostly 46.1 µM), without a hit: at the top dose re-replication activation, most hits filed as activators | 340,000 compounds, 1.8% hits | AID 624297; further: % of control where 0% means no effect; nearly all actives have a fitted effect of over 55% in size
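Treated cells incubate 48 hr (37 C, 5% CO2), are stained 40 min with Hoechst, and nuclear fluorescence is enumerated; a rise in nuclei with high DNA signal marks re-replication.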
ELG1 DNA repair: inhibitors of ELG1-dependent DNA repair in HEK293T cells. HEK293T ELG1-luciferase reporter, luminescence, 16 h; DNA damage induced by 5-fluorouridine. Potency, µM (series often up to 46.1 µM), inactives show top-dose activity change, negative = inhibition, hits mostly inhibitors. 330,000 compounds, 2.3% hits; further: on the % scale 0 is the no-effect control and ±100 the full control effect; nearly all actives have a fitted effect of over 55% in size
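Step one: seed 2,000 cells per well. Step two: pin-transfer compound or DMSO alongside 5-fluorouridine. Step three: incubate 16 hr, 37 °C, 5% CO2. Step four: add ONE-Glo, wait 30 min, read luminescence.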
Starred values were filed as active, the others as inactive; [ ] = dose if it differs, or a comment. The call rests on the fitted dose curve; in most records, active means well fitted curve in the direction sought with a large enough effect; inconclusive means small, poorly fitted or top-dose-only effect, or another doubt; inactive means no such curve, though single readings can be large; an effect the other way counts as inactive or inconclusive. Potency means the concentration at half of the fitted maximal effect.

O=C(CN1C(=O)NC2(CCCC2)C1=O)Nc1ccc(C(F)(F)F)cc1 was read as ELG1 genotoxic 2.9%, p53 reactivation -6.4%, A-T KAP1 phos -9.8%, MCF10A rereplic -2.1%, SW480 rereplic 15.6% and ELG1 DNA repair inconclusive.
`COCCCNC(=O)C[C@H]1C[C@H](C(=O)N2CCCCC2)[C@@]2(C)c3[nH]c4cc(-c5ccco5)ccc4c3CCN2C1=O` gave ELG1 genotoxic -4.1%, p53 reactivation -11.0%, A-T KAP1 phos -6.0%, MCF10A rereplic inconclusive, SW480 rereplic inconclusive and ELG1 DNA repair -25.8%.
For CC(C)=CCc1c(O)ccc(C(=O)Cc2ccccc2)c1O the results were ELG1 genotoxic -2.2%, p53 reactivation 1.0%, A-T KAP1 phos 1.2%, MCF10A rereplic 20.6µM*, SW480 rereplic 3.7% and ELG1 DNA repair 16.6%.
Screening Cc1sc(NC(=S)NC(=O)CCc2ccccc2)c(C(N)=O)c1C returned ELG1 genotoxic inconclusive, p53 reactivation 18.6%, A-T KAP1 phos -2.8%, MCF10A rereplic 0.13µM*, SW480 rereplic 0.291µM* and ELG1 DNA repair 9.6%.
Screening O=C(Oc1ccc(-c2cnc3ccccc3n2)cc1)c1ccco1 returned ELG1 genotoxic 16.4µM*, p53 reactivation inconclusive, A-T KAP1 phos 7.3%, MCF10A rereplic -177.3%[0.0737 µM], SW480 rereplic -24.4% and ELG1 DNA repair inconclusive.
Screening NS(=O)(=O)c1ccc(N2N=C(c3ccccc3)CC2c2cccc(F)c2)cc1 (configuration not stated) returned ELG1 genotoxic -3.2%, p53 reactivation 0.8%, A-T KAP1 phos 39.8µM*, MCF10A rereplic 2.59µM*, SW480 rereplic 4.11µM* and ELG1 DNA repair inconclusive.
For CC(C)c1ccc(NC(=O)C2CCN(S(=O)(=O)c3ccc4c(c3)C(C)(C)C(=O)N4C)CC2)cc1 the results were ELG1 genotoxic -6.9%, A-T KAP1 phos -2.6%, MCF10A rereplic -3.5%, SW480 rereplic 8.7% and ELG1 DNA repair inconclusive.
`Cc1cccc2cc(COC(=O)COc3ccccc3)c(=O)[nH]c12` gave ELG1 genotoxic -6.9%, p53 reactivation -0.2%, A-T KAP1 phos 22.4µM*, MCF10A rereplic 13.2%, SW480 rereplic -1.8% and ELG1 DNA repair 6.6%.
COc1cc(/C=C2\SC(N)=NC2=O)cc(Cl)c1O was read as ELG1 genotoxic 0.1%, A-T KAP1 phos -9.3%, MCF10A rereplic -0.2%, SW480 rereplic -3.2% and ELG1 DNA repair -8.8%.
Screening CCCCCCCCCCOC(=O)NC1CCS(=O)(=O)C1 (configuration not stated) returned ELG1 genotoxic -8.3%, p53 reactivation -3.5%, A-T KAP1 phos 3.1%, MCF10A rereplic 4.2%, SW480 rereplic -1.7% and ELG1 DNA repair 23.1µM*.
Screening COc1ccc(C(=O)Nc2ccccc2C(N)=O)cc1 returned ELG1 genotoxic inconclusive, p53 reactivation inconclusive, A-T KAP1 phos -5.7%, MCF10A rereplic 1.1%, SW480 rereplic -9.4% and ELG1 DNA repair inconclusive.
CNC[C@H]1Oc2ccc(NC(=O)C3CCCCC3)cc2CC(=O)N([C@H](C)CO)C[C@@H]1C was read as ELG1 genotoxic 4.6%, p53 reactivation 2.8%, A-T KAP1 phos 8.1%, MCF10A rereplic 0.9%, SW480 rereplic -9.9% and ELG1 DNA repair inconclusive.
For CCCCN(C(=O)c1cc2ccccc2o1)c1c(N)n(CCCC)c(=O)[nH]c1=O the results were ELG1 genotoxic 4.3%, p53 reactivation 1.5%, A-T KAP1 phos -1.7%, MCF10A rereplic 2.3%, SW480 rereplic -2.1% and ELG1 DNA repair 17.6%.
For CCCn1nc(C(=O)NNC(=O)c2ccc(C)c(C)c2)c2ccccc2c1=O the results were ELG1 genotoxic -1.9%, p53 reactivation -0.8%, A-T KAP1 phos -1.4%, MCF10A rereplic 0.5%, SW480 rereplic 2.3% and ELG1 DNA repair inconclusive.
COC1=C(Nc2ccc(OC)cc2)C(=O)C(OC)=C(Nc2ccc(OC)cc2)C1=O was read as MCF10A rereplic -1.6% and SW480 rereplic 0.4%.
